Measurements reported in the supplement of paper PMC11732987, “Enantioselective OTUD7B fragment discovery through chemoproteomics screening and high-throughput optimisation” (Communications Chemistry, 2025).

Assays:
Assay in all cases: log2 ratio of Biotin-Ahx-Ub-VS probe labelling (fragment/DMSO); higher = less target engagement (more negative = stronger competition), active = hit call of the paper (q ≤ 0.05, log2 ratio ≤ -1)
Conditions in all cases: compound concentration: 200 uM; treatment time: 3 h
USP34 = USP34 (UniProt Q70CQ2)
In short: (§1)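 Average log2 ratios of fragment over vehicle were obtained by unpaired t-test from global-median-normalised Spectronaut label-free quantities. Proteins with ≥2 unique peptides were included. HEK293T lysate (495 µg per sample) was treated in triplicate with fragment at 200 µM or vehicle for 3 h, then with Biotin-Ahx-Ub-VS at 0.5 µM final for 1 h, and labelled DUBs were NeutrAvidin-enriched and run by diaPASEF LC-MS/MS.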

USP36 = biological target: T1, USP36 (UniProt Q9P275)
T1 sequence (whole entry): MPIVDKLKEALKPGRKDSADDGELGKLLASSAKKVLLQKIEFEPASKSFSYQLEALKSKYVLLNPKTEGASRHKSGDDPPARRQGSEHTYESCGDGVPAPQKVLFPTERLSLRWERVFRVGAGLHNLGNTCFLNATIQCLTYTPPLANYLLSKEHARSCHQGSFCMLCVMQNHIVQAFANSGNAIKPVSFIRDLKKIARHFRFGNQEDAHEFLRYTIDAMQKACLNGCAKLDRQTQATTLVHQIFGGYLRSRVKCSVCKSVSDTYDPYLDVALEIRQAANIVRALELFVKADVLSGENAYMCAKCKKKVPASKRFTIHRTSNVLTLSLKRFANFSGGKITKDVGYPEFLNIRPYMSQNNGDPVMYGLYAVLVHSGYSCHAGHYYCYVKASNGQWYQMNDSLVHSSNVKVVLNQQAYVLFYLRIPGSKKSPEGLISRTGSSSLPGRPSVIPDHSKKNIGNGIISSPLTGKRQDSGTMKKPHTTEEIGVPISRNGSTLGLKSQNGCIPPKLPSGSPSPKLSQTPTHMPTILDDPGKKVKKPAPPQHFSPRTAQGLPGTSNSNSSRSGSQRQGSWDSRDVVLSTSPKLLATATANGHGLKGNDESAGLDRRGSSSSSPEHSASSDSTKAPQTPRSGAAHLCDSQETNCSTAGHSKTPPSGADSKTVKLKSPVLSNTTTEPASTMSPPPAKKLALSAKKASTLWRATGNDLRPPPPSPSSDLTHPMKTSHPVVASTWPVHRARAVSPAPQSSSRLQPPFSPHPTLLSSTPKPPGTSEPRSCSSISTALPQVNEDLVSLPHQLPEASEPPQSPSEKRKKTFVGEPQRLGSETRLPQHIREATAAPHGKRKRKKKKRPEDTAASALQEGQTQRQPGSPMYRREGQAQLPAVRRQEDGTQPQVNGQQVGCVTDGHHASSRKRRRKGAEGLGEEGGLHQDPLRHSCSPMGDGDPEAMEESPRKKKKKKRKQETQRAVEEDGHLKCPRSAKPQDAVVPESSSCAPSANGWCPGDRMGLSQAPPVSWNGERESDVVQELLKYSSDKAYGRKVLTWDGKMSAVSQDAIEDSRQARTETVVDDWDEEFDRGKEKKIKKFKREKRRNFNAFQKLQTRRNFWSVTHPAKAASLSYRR
In short: as §1

USP38 = biological target: T2, USP38 (UniProt Q8NB14)
T2 sequence (whole entry): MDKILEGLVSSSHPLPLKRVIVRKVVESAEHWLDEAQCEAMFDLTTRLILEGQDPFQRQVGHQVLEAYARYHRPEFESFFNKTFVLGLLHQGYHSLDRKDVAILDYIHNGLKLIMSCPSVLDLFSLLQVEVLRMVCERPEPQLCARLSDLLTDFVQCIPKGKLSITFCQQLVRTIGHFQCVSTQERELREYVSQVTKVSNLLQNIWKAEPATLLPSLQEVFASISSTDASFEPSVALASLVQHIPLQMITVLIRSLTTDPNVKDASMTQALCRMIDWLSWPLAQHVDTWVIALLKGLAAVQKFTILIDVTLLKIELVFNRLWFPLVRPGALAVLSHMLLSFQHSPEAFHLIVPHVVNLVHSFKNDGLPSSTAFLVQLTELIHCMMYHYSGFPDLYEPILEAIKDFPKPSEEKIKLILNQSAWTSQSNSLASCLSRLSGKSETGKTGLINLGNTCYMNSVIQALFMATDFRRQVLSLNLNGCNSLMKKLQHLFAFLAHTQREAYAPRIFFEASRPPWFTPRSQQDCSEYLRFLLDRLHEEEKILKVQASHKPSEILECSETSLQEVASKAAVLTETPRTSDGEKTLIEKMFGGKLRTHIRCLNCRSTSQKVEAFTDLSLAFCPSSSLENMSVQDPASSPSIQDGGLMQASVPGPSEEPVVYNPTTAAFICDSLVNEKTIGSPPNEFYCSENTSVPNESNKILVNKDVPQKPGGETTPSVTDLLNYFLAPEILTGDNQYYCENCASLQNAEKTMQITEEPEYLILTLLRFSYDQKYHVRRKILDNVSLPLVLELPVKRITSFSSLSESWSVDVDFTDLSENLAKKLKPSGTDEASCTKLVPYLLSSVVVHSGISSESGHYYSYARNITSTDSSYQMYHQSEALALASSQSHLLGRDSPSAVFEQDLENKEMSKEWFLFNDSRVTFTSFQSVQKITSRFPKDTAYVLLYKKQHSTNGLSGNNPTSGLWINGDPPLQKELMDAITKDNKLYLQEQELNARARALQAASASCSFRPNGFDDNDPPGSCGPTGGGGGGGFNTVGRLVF
In short: as §1

USP39 = biological target: T3, USP39 (UniProt Q53GS9)
T3 sequence (whole entry): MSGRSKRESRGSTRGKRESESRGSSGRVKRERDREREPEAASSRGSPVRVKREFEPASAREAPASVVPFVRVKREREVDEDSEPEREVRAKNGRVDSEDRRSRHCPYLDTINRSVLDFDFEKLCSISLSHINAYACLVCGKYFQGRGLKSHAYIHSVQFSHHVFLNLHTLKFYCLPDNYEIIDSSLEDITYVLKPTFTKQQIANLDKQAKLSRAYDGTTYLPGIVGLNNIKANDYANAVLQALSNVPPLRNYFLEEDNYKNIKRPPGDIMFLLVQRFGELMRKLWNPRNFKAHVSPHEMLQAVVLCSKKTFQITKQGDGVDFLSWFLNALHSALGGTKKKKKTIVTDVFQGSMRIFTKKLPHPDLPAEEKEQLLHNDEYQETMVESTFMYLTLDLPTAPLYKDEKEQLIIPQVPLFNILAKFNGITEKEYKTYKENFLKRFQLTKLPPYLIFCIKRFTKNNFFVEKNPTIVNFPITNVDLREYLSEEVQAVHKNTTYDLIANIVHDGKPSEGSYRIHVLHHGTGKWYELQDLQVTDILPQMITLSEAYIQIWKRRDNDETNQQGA
In short: as §1

USP4 = biological target: T4, USP4 (UniProt Q13107)
T4 sequence (whole entry): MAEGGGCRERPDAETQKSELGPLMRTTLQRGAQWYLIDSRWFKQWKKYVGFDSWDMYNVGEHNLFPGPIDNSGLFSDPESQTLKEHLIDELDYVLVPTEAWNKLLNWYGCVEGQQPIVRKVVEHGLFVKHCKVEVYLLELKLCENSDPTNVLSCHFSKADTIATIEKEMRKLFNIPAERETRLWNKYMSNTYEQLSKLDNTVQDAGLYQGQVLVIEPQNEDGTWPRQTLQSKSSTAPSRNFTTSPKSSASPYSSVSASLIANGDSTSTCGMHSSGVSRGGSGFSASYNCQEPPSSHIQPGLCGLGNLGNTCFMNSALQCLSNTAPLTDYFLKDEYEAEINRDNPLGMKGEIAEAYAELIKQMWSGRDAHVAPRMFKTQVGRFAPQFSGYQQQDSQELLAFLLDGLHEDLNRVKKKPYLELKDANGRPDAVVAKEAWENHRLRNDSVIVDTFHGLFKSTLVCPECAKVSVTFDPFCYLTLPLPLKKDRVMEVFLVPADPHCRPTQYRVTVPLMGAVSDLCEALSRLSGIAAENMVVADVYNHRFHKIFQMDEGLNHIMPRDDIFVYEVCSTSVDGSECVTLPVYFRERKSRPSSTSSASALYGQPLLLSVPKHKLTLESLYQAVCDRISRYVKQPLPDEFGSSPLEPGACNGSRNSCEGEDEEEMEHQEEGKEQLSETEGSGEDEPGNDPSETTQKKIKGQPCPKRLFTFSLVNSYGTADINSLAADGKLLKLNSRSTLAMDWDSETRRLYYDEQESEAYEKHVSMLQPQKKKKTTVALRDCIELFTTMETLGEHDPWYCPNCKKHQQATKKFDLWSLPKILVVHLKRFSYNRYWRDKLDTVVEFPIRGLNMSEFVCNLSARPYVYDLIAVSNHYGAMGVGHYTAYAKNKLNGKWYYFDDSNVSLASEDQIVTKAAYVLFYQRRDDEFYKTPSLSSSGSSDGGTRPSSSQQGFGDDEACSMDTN
In short: as §1

Measured: log2 ratio of Biotin-Ahx-Ub-VS probe labelling

USP34, sequence (Q70CQ2 whole entry, the tested form may be a part): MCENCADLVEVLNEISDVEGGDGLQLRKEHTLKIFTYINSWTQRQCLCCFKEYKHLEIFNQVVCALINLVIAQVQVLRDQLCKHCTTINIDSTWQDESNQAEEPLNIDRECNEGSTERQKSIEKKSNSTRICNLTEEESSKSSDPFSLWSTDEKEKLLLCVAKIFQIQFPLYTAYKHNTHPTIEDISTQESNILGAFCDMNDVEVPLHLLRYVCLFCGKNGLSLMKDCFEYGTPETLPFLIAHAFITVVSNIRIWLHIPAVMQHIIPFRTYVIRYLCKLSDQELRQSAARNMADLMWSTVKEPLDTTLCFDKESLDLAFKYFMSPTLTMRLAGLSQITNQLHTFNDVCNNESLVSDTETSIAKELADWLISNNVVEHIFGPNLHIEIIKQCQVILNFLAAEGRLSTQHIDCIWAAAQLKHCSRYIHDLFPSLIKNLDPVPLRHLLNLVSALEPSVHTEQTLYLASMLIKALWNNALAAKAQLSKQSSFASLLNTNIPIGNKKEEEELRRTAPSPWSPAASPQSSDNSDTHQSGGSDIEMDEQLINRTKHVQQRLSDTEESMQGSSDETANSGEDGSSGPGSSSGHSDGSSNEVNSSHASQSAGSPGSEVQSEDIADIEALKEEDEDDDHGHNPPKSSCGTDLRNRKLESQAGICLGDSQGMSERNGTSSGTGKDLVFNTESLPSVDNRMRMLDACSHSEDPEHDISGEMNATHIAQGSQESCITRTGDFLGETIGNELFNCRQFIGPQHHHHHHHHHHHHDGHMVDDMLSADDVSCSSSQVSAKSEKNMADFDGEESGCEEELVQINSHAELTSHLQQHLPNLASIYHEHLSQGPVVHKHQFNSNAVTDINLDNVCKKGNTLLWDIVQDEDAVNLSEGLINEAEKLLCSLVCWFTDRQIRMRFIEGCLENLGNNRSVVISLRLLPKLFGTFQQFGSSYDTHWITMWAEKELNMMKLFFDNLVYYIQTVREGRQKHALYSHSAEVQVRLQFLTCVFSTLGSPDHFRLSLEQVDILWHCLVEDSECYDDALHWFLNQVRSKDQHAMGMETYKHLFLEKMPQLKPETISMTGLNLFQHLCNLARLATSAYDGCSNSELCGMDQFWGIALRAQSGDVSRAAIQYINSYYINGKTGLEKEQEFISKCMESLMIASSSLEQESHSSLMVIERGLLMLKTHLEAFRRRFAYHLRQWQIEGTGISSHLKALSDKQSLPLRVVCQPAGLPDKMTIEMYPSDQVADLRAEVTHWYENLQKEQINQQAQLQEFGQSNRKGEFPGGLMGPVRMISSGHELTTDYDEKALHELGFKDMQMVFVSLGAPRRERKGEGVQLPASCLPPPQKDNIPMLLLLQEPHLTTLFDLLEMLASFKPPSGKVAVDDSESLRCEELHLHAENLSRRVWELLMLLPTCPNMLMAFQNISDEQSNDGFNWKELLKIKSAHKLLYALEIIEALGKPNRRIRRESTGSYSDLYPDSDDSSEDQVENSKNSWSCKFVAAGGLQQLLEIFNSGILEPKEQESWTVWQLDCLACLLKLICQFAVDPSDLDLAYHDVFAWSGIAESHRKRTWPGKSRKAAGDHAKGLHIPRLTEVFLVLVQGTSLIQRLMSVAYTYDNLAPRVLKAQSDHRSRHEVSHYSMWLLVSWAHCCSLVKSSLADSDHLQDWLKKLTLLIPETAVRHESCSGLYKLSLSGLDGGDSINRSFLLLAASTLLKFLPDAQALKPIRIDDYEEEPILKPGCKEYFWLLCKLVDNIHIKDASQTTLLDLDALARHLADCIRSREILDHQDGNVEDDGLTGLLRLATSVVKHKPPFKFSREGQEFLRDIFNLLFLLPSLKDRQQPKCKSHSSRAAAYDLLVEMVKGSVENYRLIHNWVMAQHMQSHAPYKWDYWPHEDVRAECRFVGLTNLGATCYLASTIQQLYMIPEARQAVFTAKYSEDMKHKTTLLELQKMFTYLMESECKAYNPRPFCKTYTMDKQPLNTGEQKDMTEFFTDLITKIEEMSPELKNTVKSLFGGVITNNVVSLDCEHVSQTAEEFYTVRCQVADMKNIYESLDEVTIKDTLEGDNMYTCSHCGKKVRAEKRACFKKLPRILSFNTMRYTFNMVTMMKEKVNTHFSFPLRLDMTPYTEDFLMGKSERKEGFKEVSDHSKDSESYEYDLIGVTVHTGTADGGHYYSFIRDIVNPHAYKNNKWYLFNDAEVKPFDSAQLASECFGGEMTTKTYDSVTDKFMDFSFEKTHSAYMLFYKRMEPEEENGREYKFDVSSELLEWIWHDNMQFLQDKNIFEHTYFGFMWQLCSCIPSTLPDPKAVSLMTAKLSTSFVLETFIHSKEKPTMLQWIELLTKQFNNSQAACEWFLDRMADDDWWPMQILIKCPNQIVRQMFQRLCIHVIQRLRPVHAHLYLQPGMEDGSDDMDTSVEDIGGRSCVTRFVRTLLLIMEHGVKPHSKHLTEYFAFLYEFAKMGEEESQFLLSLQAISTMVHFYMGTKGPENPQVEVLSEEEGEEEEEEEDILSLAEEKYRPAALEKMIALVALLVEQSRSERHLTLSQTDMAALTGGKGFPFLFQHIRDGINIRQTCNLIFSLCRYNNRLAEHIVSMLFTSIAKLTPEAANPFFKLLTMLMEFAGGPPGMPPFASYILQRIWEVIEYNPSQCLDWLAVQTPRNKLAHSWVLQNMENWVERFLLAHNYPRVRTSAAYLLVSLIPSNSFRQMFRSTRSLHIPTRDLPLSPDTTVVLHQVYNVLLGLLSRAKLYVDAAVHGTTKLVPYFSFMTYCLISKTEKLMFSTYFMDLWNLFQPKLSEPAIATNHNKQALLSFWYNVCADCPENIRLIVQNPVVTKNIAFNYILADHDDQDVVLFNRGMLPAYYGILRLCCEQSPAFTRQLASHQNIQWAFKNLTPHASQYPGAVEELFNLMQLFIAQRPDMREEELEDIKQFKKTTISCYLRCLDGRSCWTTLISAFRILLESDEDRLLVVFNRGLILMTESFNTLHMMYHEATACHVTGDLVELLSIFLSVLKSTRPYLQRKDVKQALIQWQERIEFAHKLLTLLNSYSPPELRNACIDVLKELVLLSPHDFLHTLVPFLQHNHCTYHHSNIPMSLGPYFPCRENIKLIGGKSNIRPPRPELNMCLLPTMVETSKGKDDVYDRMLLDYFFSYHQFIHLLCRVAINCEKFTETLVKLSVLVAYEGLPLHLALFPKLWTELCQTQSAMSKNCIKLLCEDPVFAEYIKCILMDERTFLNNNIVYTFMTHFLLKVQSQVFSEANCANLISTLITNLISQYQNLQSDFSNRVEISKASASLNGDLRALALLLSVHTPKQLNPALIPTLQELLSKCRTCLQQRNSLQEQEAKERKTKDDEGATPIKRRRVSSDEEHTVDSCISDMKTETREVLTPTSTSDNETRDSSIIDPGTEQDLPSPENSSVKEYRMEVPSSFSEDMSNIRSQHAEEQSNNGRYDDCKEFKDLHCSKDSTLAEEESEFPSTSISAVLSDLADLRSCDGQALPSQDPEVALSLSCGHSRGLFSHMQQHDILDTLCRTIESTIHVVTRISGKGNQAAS

O=C(CCl)N1CCC(OCc2ccccc2F)CC1
inactive: USP34 -0.138 | USP36 0.169 | USP38 0.211 | USP39 0.264 | USP4 -0.121
